A selection: hits, their analogues and other compounds. The true share with any hit is near 3.8%.
H9c2 protect = myocardial damage modulation in H9c2 cells; H9c2 cardiomyocytes, H2O2 injury protection, ATPLite, 2 h; protection from H2O2 cell death, % at 20 µM; 0.63% of 360,000 active; AID 588492;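 active = compounds giving at least 50% protection of heart cells from peroxide-induced death in the single-dose screen, raw or plate-pattern-corrected value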
MPTP inh = inhibitors of mitochondrial permeability transition pore | 1.4% of 360,000 active | inhibition, % at 10 µM | isolated mouse mitochondria, Ca2+ swelling absorbance, 30 min;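 active = inhibition of 50% or more, scaled per plate between neutral and stimulator controls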
aDG glyco act = alpha-DG glycosylation activation | activation, % at 10 µM | AID 624168 | Pro5-aDG cells, alpha-DG glycosylation AlphaScreen (IIH6); 0% Pro5, 100% B10-LARGE cell signal | 0.22% of 360,000 active;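 active = activation of at least 8% versus controls, or a plate z-score of at least 8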;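 note: Pro5 are CHO cells carrying HIG-tagged alpha-DG that lacks glycosylation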
FAS TE block = blocks the thioesterase domain of human fatty acid synthase | P49327 | recombinant FAS-TE, OMFH fluorogenic substrate, fluorescence endpoint | inhibition, % at 15 µM | 0.67% of 360,000 active;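 active = compounds whose normalised, plate-corrected inhibition of enzyme fluorescence in the single-dose primary screen is 50% or more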
Yeast superoxide = caloric restriction mimetics inhibiting age-related superoxide in yeast | S. cerevisiae aged cells, superoxide DHE fluorescence; stronger effect = lower value | superoxide response (% of plate mean), % at 10 µM | 0.18% of 330,000 active;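 active = superoxide response under a set limit, about three screen SD below normal, cut at about 65% in these data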;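 note: yeast aged for seven days with compound at 30 °C before DHE staining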
Mot1-301 SUMO = blocks SUMOylation pathway, rescuing yeast Mot1-301 growth. S. cerevisiae Mot1-301 growth rescue, ATP luminescence, 38.5C; percent above DMSO median, 100 means doubled. growth rescue, % at 18.8 µM. 1% of 320,000 active. AID 2716;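 active = every valid replicate shows activation above 250% relative to neutral control wells; inactive = the rest, any valid replicate at or below 250%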
MPTP counter = Rhodamine 123 counter-screen of mitochondrial pore hits; inhibition, % at 10 µM; 78% of 5,000 active; AID 624504; isolated mitochondria, membrane potential, Rhodamine 123 fluorescence; shares compounds with MPTP inh; in the data active = inhibition above about 22%
MPTP swell DR = MPTP inhibition, dose response swelling confirmation; shares compounds with MPTP inh; isolated mitochondria swelling, absorbance; IC50, µM; 58% of 780 active; AID 651561; in the data active = IC50 below about 20 µM
MPTP cs DR = active in counter-screen for permeability transition pore inhibitors; IC50, µM; isolated mitochondria counterscreen, fluorescence read-out; shares compounds with MPTP inh; AID 651564; 49% of 780 active; in the data active = IC50 below about 80 µM
Of the large screens only hits and unclear results are named; the others gave an inactive call (follow-up assays come after a bar, where shown).

Cc1ccc(C(=O)NC(C)c2ccncc2)o1 (stereo not given)	none
O=C(COC(=O)c1ccc([N+](=O)[O-])o1)c1ccccc1	none
CCCCCCSc1ccc([C@H]2N[C@@](Cc3ccccc3)(C(=O)OC)[C@H]3C(=O)N(CC)C(=O)[C@@H]23)cc1	none
O=c1cc(C(F)(F)F)[nH]c2ccc(OC(F)(F)F)cc12	MPTP inh 63.9 | MPTP counter 84.8
O=C(/C=C/c1ccc(Cl)c([N+](=O)[O-])c1)Nc1ccc(N2CCCC2)c(Cl)c1	MPTP inh 75.8 | MPTP counter 40.2
COc1ccc(S(=O)(=O)N2CCN(c3ccc(F)cc3)CC2)cc1C(=O)N1CCCC1	none
N#Cc1c(C(F)(F)F)cc(-c2cccs2)nc1SCC(=O)O	none
O=C(CN1c2ccccc2Sc2ccccc21)NNC(=O)Nc1ccc(Cl)c(Cl)c1	MPTP inh 52 | MPTP counter 22
CN1CCC(=C2c3ccccc3C=Cc3ccccc32)CC1	none
Cc1csc2c(N3CCCCC3)ncnc12	none
O=C(NNC(=S)NC1CCCCC1)c1sc2ccccc2c1Cl	MPTP inh 88.4 | MPTP counter 78.7
Cc1nn(-c2ccccc2)c2ncc(C(=O)c3cc(Cl)ccc3O)cc12	MPTP inh 62.1 | MPTP counter 83.0
CC(C)C[C@H](N)c1cn([C@@H](Cc2cc3ccccc3[nH]2)C(=O)N2CCNCC2)nn1	MPTP inh 92.1 | MPTP counter inactive | MPTP swell DR 4.87 | MPTP cs DR inactive
O=Cc1ccc(OCCN2CCCC2=O)cc1	none
COc1cccc(OCCNC(=O)CSc2ccc(C(F)(F)F)cc2[N+](=O)[O-])c1	MPTP inh 76 | MPTP counter 46
Cc1cccc2cc(/C=N/NC(=O)c3ccccc3O)c(Cl)nc12	MPTP inh 90.9 | MPTP counter 79.8
O=C(NCc1cccnc1)c1ccc(NC(=O)c2ccc([N+](=O)[O-])cc2)cc1	none
COc1ccc2cc(/C=C3\SC(=S)NC3=O)c(N3CCOCC3)nc2c1	MPTP inh 80 | MPTP counter 72
COc1ccccc1CC(=O)Nc1ccc([N+](=O)[O-])cc1O	MPTP inh 53.7 | MPTP counter 81.8
CC1(C)CC(=O)C2=C(C1)NC1=C(C(=O)c3ccccc31)C2c1ccc(Cl)cc1 (stereo not given)	MPTP inh 98.5 | MPTP counter 51.9
Cc1nn(CC(=O)Nc2sc3c(c2C#N)CCC(C(C)(C)C)C3)c(C)c1[N+](=O)[O-] (stereo not given)	MPTP inh 81 | MPTP counter 32
CCCCn1c(N)c(N(CCC(C)C)C(=O)c2ccc(N3CCCC3=O)cc2)c(=O)[nH]c1=O	none
CN(c1ccc(OCC(=O)Nc2nc3ccccc3s2)cc1)S(=O)(=O)c1ccccc1	none (no result: Mot1-301 SUMO)
CC(NC(=O)CN1c2cccc3cccc(c23)S1(=O)=O)c1ccc(S(N)(=O)=O)cc1 (stereo not given)	none
O=C(Nc1ccc(Cl)c(Cl)c1)C1CC(=O)N(c2ccc(Br)cc2)C1 (stereo not given)	MPTP inh 63 | MPTP counter 87
N=c1n(CC(=O)c2ccc([N+](=O)[O-])cc2)c2ccccc2n1Cc1ccccc1Cl	none
CCOC(=O)C1=C(CCl)NC(=O)NC1c1ccc2c(c1)OCO2 (stereo not given)	none
CCOc1ccc(N(CC(=O)N2CCCCCC2)S(=O)(=O)c2ccc(F)cc2)cc1	none
O=C(Nc1ccc(Cl)c(Cl)c1)Nc1nnc(CSc2ccccc2)s1	MPTP inh 75 | MPTP counter 40
Cc1ccccc1C(=O)N(C)[C@H]1C[C@H]2c3[nH]c4ccccc4c3CCN2C(=O)[C@H]1[C@H](C)O	none (no result: Yeast superoxide, Mot1-301 SUMO)
N#Cc1cccc(NC(=O)Nc2cccs2)c1	MPTP inh 86 | MPTP counter 106
CCOC(=O)[C@@H](C)N(Cc1ccc(OC)cc1)S(=O)(=O)N(Cc1ccccc1)[C@H](C(=O)OC)C(C)C	none
CCN1C(=O)[C@H]2[C@@H](c3ccc(-c4ccc(Cl)c(Cl)c4)cc3)N[C@@](CC(C)C)(C(=O)OC)[C@H]2C1=O	none
CCOC(=O)c1cc(NC(=O)COc2ccc([N+](=O)[O-])cc2)cc(C(=O)OCC)c1	MPTP inh 50 | MPTP counter 56
Cc1noc(C)c1C(=O)OC(C)C(=O)Nc1ccc([N+](=O)[O-])cc1C(F)(F)F (stereo not given)	none (no result: Yeast superoxide, Mot1-301 SUMO)
Clc1ccc(-c2ccc(-c3nn4c(-c5ccco5)nnc4s3)o2)cc1	none
COc1cccc(NC(=O)CN(C)C(=O)Cn2[nH]c(=O)c3ccccc3c2=O)c1	none
O=S1(=O)CC(N2CCN(CCO)CC2)CN1Cc1ccccc1 (stereo not given)	none (no result: Yeast superoxide, Mot1-301 SUMO)
Nc1nc(-c2ccco2)nn1S(=O)(=O)c1ccccc1	none
O=C(Cn1[nH]c(=O)c2ccccc2c1=O)OCC(=O)c1ccc(F)cc1	none
CCN(CC)S(=O)(=O)c1ccc(C)c(NC(=O)CNc2cccc(S(=O)(=O)N3CCOCC3)c2)c1	none
COc1ccc(NC(=O)NC23CC4(C)CC(C)(CC(C)(C4)C2)C3)cc1OC	MPTP inh 76.5 | MPTP counter 50.8
OC(CN1CCN(c2cccc(C(F)(F)F)c2)CC1)c1c[nH]c2ccccc12 (stereo not given)	MPTP inh 52.6 | MPTP counter inactive | MPTP swell DR inactive | MPTP cs DR 72.5
COC(=O)CS(=O)(=O)c1nnc([C@H](Cc2ccccc2)NC(=O)OC(C)(C)C)o1	MPTP inh 97.7 | MPTP counter inactive
CCCCNc1c(-c2ccc(Sc3ccc(OC)cc3)cc2)nc2cc(C)ccn12	MPTP inh 60 | MPTP counter 97
COc1cc2c3c(n(C)c(=O)c2cc1OC)-c1cc2c(cc1C3=O)OCO2	none (no result: Yeast superoxide, Mot1-301 SUMO)
Cc1ccc2c(c1)cc(CN(CCc1ccccc1)C(=O)N1CCOCC1)c1nnnn12	none
Cc1ccc(OCCSCc2nnc(NC(=O)Nc3cccc(Cl)c3)s2)cc1	MPTP inh 93 | MPTP counter 85
CCOc1ccc(NS(=O)(=O)c2cc(NC(=O)c3ccc(C)cc3)ccc2Cl)cc1	MPTP inh 90 | MPTP counter 56
CC(C)NC(=S)N/N=C/c1cc(Br)ccc1O	MPTP inh 92.6 | MPTP counter 61.3
Cc1cccnc1N(C(=O)Nc1cccc(Cl)c1)C1=NCC(C)(C)S1	MPTP inh 52.3 | MPTP counter 74.7
C=C1C(=O)OC2CC1C(OC(C)=O)CC(C)=CCCC(C)=CCCC2(C)O (stereo not given)	none (no result: Yeast superoxide, Mot1-301 SUMO)

Screening results deposited in PubChem by several laboratories.
